MITF TRPM1 HTS = MITF TRPM1 promoter activation in melanoma cells; SK-MEL-5 TRPM1-promoter luciferase, 24 h; % of positive control, neutral wells = 0; activation, % at 12.5 µM; 300,000 tested, 0.75% active;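 active = mean activation of at least 80% with every replicate also reaching 80%; inconclusive = mean reaches 80% but some replicate falls short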;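 also: 0% = neutral control wells and 100% = parthenolide positive control wells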
AHR activator = activates the human aryl hydrocarbon receptor; P35869; AHR-responsive luciferase reporter cells, luminescence; activation, % at 5 µM; 320,000 tested, 2.5% active; AID 2796; in the data active = activation above about 47%;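 also: 0% = vehicle wells and 100% = reference agonist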
Target sequence (P35869 whole entry, looked up): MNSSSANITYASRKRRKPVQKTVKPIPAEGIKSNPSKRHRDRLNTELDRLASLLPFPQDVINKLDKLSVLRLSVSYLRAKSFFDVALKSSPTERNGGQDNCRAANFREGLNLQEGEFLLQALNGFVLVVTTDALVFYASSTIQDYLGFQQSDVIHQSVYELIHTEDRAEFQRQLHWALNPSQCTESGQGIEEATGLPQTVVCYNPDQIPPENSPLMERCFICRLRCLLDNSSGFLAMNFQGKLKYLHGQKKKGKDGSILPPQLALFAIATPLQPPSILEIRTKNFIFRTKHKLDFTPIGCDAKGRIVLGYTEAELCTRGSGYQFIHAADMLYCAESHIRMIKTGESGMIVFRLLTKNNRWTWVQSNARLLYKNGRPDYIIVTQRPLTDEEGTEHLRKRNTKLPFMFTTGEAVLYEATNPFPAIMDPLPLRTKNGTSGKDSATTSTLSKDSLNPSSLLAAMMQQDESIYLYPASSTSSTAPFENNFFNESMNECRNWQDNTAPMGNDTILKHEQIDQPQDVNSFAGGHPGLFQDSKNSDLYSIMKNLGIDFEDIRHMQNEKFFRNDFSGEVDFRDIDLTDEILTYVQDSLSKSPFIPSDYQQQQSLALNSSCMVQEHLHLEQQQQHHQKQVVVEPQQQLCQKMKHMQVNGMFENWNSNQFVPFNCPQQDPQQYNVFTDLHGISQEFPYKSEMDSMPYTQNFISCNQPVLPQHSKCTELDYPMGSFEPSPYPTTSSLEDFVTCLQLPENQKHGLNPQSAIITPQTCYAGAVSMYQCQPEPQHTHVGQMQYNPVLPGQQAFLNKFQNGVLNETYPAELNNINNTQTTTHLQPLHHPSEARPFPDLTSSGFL
esBAF inh = blocks esBAF chromatin remodeling in mouse ES cells; Bmi1-luciferase knock-in reporter, 24 h; 100% = twice the neutral-well signal; reporter increase, % at 12.5 µM; 350,000 tested, 2% active; in the data active = activation above about 40%; inconclusive = no clear call, values can overlap the other calls;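 also: 0% = median of the plate's neutral control wells and 100% = double that signal; a rise in the Bmi1 reporter signal indicates esBAF inhibition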
Wnt bcat act = Wnt/beta-catenin pathway activation. Wnt/beta-catenin reporter cell assay, activator, plate reader. activation, % at 9.35 µM. 300,000 tested, 1.2% active. AID 743398; in the data active = activation above about 30%, passing the limit was not always enough; inconclusive = no clear call, values can overlap the other calls;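 also: 0% = neutral control wells and 100% = positive control wells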
GAA850 FXN act = increases GAA850 frataxin promoter reporter activity. activation, % at 6 µM. 360,000 tested, 0.56% active. HEK293 lucGAA850 FXN promoter luciferase reporter, 24 h; percent of 10 µM SAHA response. AID 540364;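 active = activation above the average of all compounds screened plus 3 SD, cutoff fixed separately per campaign, cut at about 7.5% in these data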;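 also: 0% = DMSO wells and 100% = 10 µM SAHA wells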
* hit, by the source's call; ? = inconclusive; nt = no result given. Only some compounds are listed: those with a hit (about 4.2% of all), similar ones and a draw of the others.

SMILES	MITF TRPM1 HTS	AHR activator	esBAF inh	Wnt bcat act	GAA850 FXN act
CC1OC1c1ccc(-c2ccc(C3OC3C)cc2)cc1 (stereo not drawn)	90.2*	nt	76.7*	18.1	4.5
COc1ccc(NC(=O)N(C)C[C@H]2Oc3ncc(C#CCN(C)C)cc3C(=O)N([C@@H](C)CO)C[C@@H]2C)cc1	nt	nt	-3.0	nt	nt
O=C(NCc1nnc(SCC(=O)N2CCc3ccccc32)o1)c1ccco1	7.3	-1.4	-7.3	-4.8	0.8
Cc1nn(-c2ccc(F)cc2)c2nc(N)c(C#N)c(-c3ccc(O)c(O)c3)c12	-16.7	nt	-9.2	0.5	5.5
O=C(CSc1nc2ncc(Br)cc2[nH]1)Nc1ccc2c(c1)OCO2	-10.9	50.1*	3.9	nt	-1.6
COc1ccc(COc2ccc3ccc(=O)oc3c2)cc1	118.2*	-1.5	55.8*	26.3	6.3
O=C(N[C@H]1CC[C@H](CCn2cc(C3(O)CCCC3)nn2)O[C@@H]1CO)C1CCCCC1	nt	nt	-10.0	nt	nt
COc1cccc(C(=O)Nc2ccc(NC(=O)Cc3ccccc3)cc2)c1	nt	0.4	-4.5	-1.0	1.6
Cc1ccc2nc(N(CCN(C)C)C(=O)/C=C/c3cccs3)sc2c1	-5.0	48.3*	nt	1.9	1.7
CCC1(C)Cc2c(sc3nc(NN)n(C)c(=O)c23)CO1 (stereo not drawn)	-3.2	62.4*	-11.6	nt	-2.4
O=C(Nc1ccccn1)c1ccc(S(=O)(=O)N2CCCCC2)cc1	91.2*	0.7	39.6	23.2	0.8
CO[C@@H]1CN(C)C(=O)c2cc(NC(=O)c3ccccc3)ccc2OC[C@H](C)N(C(=O)CN(C)C)C[C@@H]1C	nt	nt	4.6	nt	nt
CNC[C@@H]1Oc2ccc(NC(=O)C3CCCCC3)cc2C(=O)N([C@H](C)CO)C[C@@H]1C	nt	nt	4.3	nt	nt
COc1cccc(NC(=O)c2cc3ccccc3cc2OC)c1	nt	6.7	49.8*	48.6*	6.0
Cc1nccc(-c2ccc3c(c2)OCO3)n1	-0.9	57.8*	nt	4.0	-0.3
Oc1ccc(/C=N/n2c(-c3ccco3)csc2=Nc2cccnc2)c(O)c1	-23.4	12.3	24.9	nt	-7.0
N#Cc1nc(-c2cccc3ccccc23)oc1N1CCCCC1	78.5	6.3	5.5	nt	-0.6
CN(C)c1cc(N/N=C/c2ccccc2C(F)(F)F)nc(N(C)C)n1	nt	54.8*	-4.7	-3.4	2.0
COC(=O)CSc1nc2cc3c(cc2cc1C)OCO3	2.4	1.3	-0.4	-1.4	0.5
Cc1ccc(S(=O)(=O)Nc2ccc3c(c2)C(=O)N([C@H](C)CO)C[C@H](C)[C@@H](CN(C)C(=O)Nc2c(C)noc2C)O3)cc1	nt	nt	-2.3	nt	nt
O=C(NCc1nnc2c(C(F)(F)F)cc(Cl)cn12)c1cccnc1	3.3	14.4	-10.9	0.2	-0.8
